Data taken from ChEMBL document CHEMBL4513135, “CO-ADD screening of IQOG CSIS (Spain) compounds”.
Measured potencies and affinities stand elsewhere.

Tests used:
[1] = system: Staphylococcus aureus; settings: Concentration 32 ug.mL-1; ASSAY_TEST Inhibition of Bacterial Growth; detection method Absorption (OD600); MEDIA CAMHB; plate type 384well; NBS; CORNING #3640; time 18 hr
[2] = system: Escherichia coli; settings: Concentration 32 ug.mL-1; ASSAY_TEST Inhibition of Bacterial Growth; detection method Absorption (OD600); MEDIA CAMHB; plate type 384well; NBS; CORNING #3640; time 18 hr

Row | SMILES | Inhibition [1] [%] | Inhibition [2] [%]
1 | N#CC1(Br)C(=N)Oc2ccc3ccccc3c2C1c1cccc([N+](=O)[O-])c1 (stereo unspecified) | 22.75 | -22.9
2 | O=C(O)n1ccc2ccccc21 | 10.57 | 9.43
3 | N#CC1=C(N)Oc2ccc3ccccc3c2C1c1ccccc1 (stereo unspecified) | 40.09 | -6.38
4 | C#CCN(C)c1nc(OC)c(C#N)c(-c2ccccc2)c1C#N | 44.46 | -5.76
5 | Nc1c2c(nc3nc4ccccc4nc13)CCCC2 | 36.81 | -11.07
6 | CCOC(=O)c1c(C)nc2nc3c(c(N)c2c1-c1ccccc1OC)CCCCC3 | 5.11 | -17.67
7 | COc1ccc(C=C2N=C(c3ccccc3)OC2=O)cc1 | 12.56 | 14.02
8 | C=CCNCc1cc2cc(OCCCC3CCN(Cc4ccccc4)CC3)ccc2[nH]1.O.O=C(O)C(=O)O.O=C(O)C(=O)O | 13.83 | -23.08
9 | Cc1ccc(C2c3c(nc4c(c3N)CCCC4)Oc3ccc4ccccc4c32)cc1 (stereo unspecified) | 10.92 | -5.39
10 | NOC(=O)C1CCN(Cc2ccccc2)CC1 | 21.2 | 1.52
11 | Cn1cc(/C=C2\NC(=S)NC2=O)c2ccccc21 | 2.93 | 3.35
12 | N#CC1=C(N)Oc2c(ccc3ccccc23)C1c1ccc(O)cc1 (stereo unspecified) | 21.57 | -18.15
13 | CN(N=O)C(=O)NC1(C(=O)O)CC1c1ccccc1 (stereo unspecified) | 15 | 11.14
14 | NNC(=O)c1cc2ccccc2n1Cc1ccccc1 | -21.85 | -14.39
15 | CSC1=NC(=Cc2cn(C(c3ccccc3)(c3ccccc3)c3ccccc3)c3ccccc23)C(=O)N1C | -1.08 | 9.28
16 | CC(C)CC(C)NNC(=O)c1cc2ccccc2[nH]1 (stereo unspecified) | -8.06 | -7.16
17 | CN1C/C(=C\Br)n2c1c(C#N)cc(C#N)c2=O | 16.92 | -11.76
18 | Cc1ccc(C2c3ccc4ccccc4c3Oc3nc4c(c(N)c32)CCCC4)cc1 (stereo unspecified) | -4.73 | -12.25
19 | Cc1ccc(C2c3c(Cl)nnnc3Oc3ccc4ccccc4c32)cc1 (stereo unspecified) | 36.97 | 16.16
20 | COc1cc(C2CC2(N)C(=O)O)ccc1O (stereo unspecified) | 4.38 | -1.72
21 | c1ccc(Cn2ccc3ccccc32)cc1 | 7.36 | 11.73
22 | CC1Cc2c(Cl)nc3nc4c(c(N)c3c2NC1=O)CCCC4 (stereo unspecified) | 46.7 | -7.98
23 | COc1ccc2cc(C3C4=C(CC(C)(C)CC4=O)Oc4nc5c(c(N)c43)CCC5)c(Cl)nc2c1 (stereo unspecified) | 18.17 | 11.31
